Experimental findings from PubChem BioAssay (NCI) are described below.

Several values for one entry are separate records, joined by “and”; a condition that tells them apart may be missing. Equal entries are not always repeated. The panel holds about 79,000 compounds, 15% with a hit somewhere; the sample as a whole holds those more often. Activity calls are given as the source filed them. No stated cut-off is given here; in the data, active means growth inhibition above about 70%; inactive means the rest.

The assay can be described thus: NCI Yeast Anticancer Drug Screen. Data for the rad50 strain (AID 155).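 Further: 0% = growth of vehicle-only cultures of the same strain.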 The note with it: S. cerevisiae rad50 strain growth inhibition, stronger effect = higher value; at 50.0 µM unless noted. A digest of the protocol: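 Vehicle-treated cultures provide the reference for the growth inhibition reported for compound-exposed, repair-deficient yeast.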
On to `CCOC(=O)/C=C/CCC(C)(C)COC(C)=O`, for which the growth inhibition is -10.1% (inactive). Consider `C=C(C)C(=O)O[C@H]1[C@H]2[C@H](OC(=O)[C@H]2C)[C@H](O)[C@@H](C)[C@@H]2C=CC(=O)[C@]21C`, for which the growth inhibition was 31.3% (inactive). Regarding `O=c1oc(-c2ccc([N+](=O)[O-])cc2)nc2cc(Cl)ccc12`, the growth inhibition was 17.8% (inactive).

Take `O=C(/C=C/c1ccc(O)c(O)c1)OC1CC(O)(C(=O)O)CC(O)C1O` (stereo unspecified) (tested in a mixture with another compound): the growth inhibition was -26.6% (inactive). As for `Cc1ccc(C2OC3=C(Nc4ccc([N+](=O)[O-])cc4N3)C2=O)cc1` (stereo unspecified), the growth inhibition was 10.1% (inactive).

Regarding `CC(=O)CC(=O)NCC1CCC(CNC(=O)CC(C)=O)CC1` (stereo unspecified), the growth inhibition is -26.6% (inactive). As for `Cc1[nH]c(=S)[nH]c1C`, the figure is 4.1% (inactive); as for `C[N+](C)=c1nc(N2CCOCC2)ss1`, 1.95% (inactive). As for `O=C(O)C1C2OC3C(OC(=O)C31)C2Br` (stereo unspecified), the figure is -9.6% (inactive) and 3.1% (inactive); as for `O=C1NC(Cc2ccccc2)C(=O)NC1Cc1ccccc1` (stereo unspecified), 2.35% (inactive).

Take `CCCCC(NC(=O)C(C)NC(=O)OCc1ccccc1)C(=O)O` (stereo unspecified): the growth inhibition was 2% (inactive).

As for `CC1(C)N=C(Oc2cc(Cl)cc(Cl)c2)NC(=S)N1`, the growth inhibition was 11.8% (inactive). As for `c1ccc2c(c1)ccc1c[n+]3ccccc3cc12`, the figure is 26.6% (inactive); as for `O=C(F)c1cccc2ccccc12`, -25.9% (inactive); as for `Cc1c2ccccc2nc(CS(C)(=O)=O)[n+]1[O-]`, -16.9% (inactive).

In the case of `COc1ccc(C=C(C(=O)O)C(=O)O)cc1`, the growth inhibition was 30.1% (inactive).
